An excerpt weighted towards active compounds, which were near 7.9% of everything screened.
MARV entry inh – inhibitors of Marburg virus binding or cell entry. Marburg virus pseudotyped entry inhibition, cell reporter. Potency, µM (doses to about 37.8 µM), for inactives: at the top dose activity change, negative = inhibition, hits mostly inhibitors. hit rate 1.8% among 300,000; calls by dose curve; tested in HEK293 cells; note: potency is the fitted concentration of half-maximal effect
HCMV antiviral – blocks human cytomegalovirus replication | HFF cells, HCMV-luciferase reporter, 72 h; stronger effect = lower value | activity change, negative = inhibition, % at 57.5 µM | AID 1259415 | hit rate 4.5% among 410,000; in the data active = activity change below about -60%; inconclusive = no clear call, values can overlap the other calls; inactive = above about -39%
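Human foreskin fibroblasts infected with luciferase-reporter HCMV at MOI 1 PFU/cell, compounds at two doses. Luciferase measured 72 h post infection; normalized to buffer-only basal and Salinomycin (10uM) controls.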
FMDV antiviral – foot and mouth disease virus antiviral activity. FMDV antiviral cell-based qHTS. Potency, µM (doses to about 57.9 µM), for the others: at the top dose activity change, negative = inhibition, usual class: inhibitors. hit rate 1.2% among 410,000; calls by dose curve; tested in HEK293T cells; note: read-out not given here; potency is the fitted concentration of half-maximal effect; nearly all actives have a fitted effect of over 45% in size
Lassa entry inh – Lassa virus entry inhibition. Lassa virus pseudotype entry inhibition, cell reporter. Potency, µM (highest dose often 37.9 µM), without a hit: at the top dose activity change, negative = inhibition, actives largely listed as inhibitors. hit rate 1.2% among 300,000; calls by dose curve; tested in HEK293 cells; note: potency is the fitted concentration of half-maximal effect; nearly all actives have a fitted effect of over 50% in size
HCV inhibitor – inhibitors of hepatitis C virus infection. Huh7.5.1 HCVcc-Cre infection, luciferase reporter, 44 h. Potency, µM (series often up to 41.8 µM), for inactives: top-dose activity change, negative = inhibition, most hits filed as inhibitors. hit rate 3.4% among 340,000; active = well fitted inhibition curve with a large enough effect; inconclusive = small, poorly fitted or top-dose-only effect, or another doubt; inactive = no such curve, though single readings can be large or run the other way; note: potency is the fitted concentration of half-maximal effect
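Infectious HCVcc-Cre (~0.5 moi) was added to cells just after compound, with cells seeded 4 h earlier at 1,000 per well. Luciferase activity after 44 h culture reported infection; substrate was incubated 15 min at room temperature before reading.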
The depositor's hits bear a star; ? = inconclusive; / = no result given; + = active, no number; [ ] = another dose, or the depositor's remark. % is set by controls: 0 for no effect and ±100 for the full control effect.

SMILES	MARV entry inh	HCMV antiviral	FMDV antiviral	Lassa entry inh	HCV inhibitor
COC(=O)COc1ccc(-c2nnc(Nc3ccc(O)cc3)c3ccccc23)cc1	-5%[46.1 µM]	-107*	?	19%[46.1 µM]	/
COc1cccc(/C=N/NC(=O)c2ccc([N+](=O)[O-])cc2Cl)c1O	?	-29	0%	15µM*	?
COc1cccc(/C=C/C(=O)O)c1C(C)C	/	/	-3%	/	/
S=C(Nc1ccccn1)NC1CCCCC1	-1%[14.2 µM]	-7	-4%	8%	?
CCOC(C(=O)OC[C@@H](O)CN(CC)CC)(c1ccccc1)c1ccccc1	-25%	/	/	/	/
CC(Sc1ncnc2ccccc12)C(=O)Nc1ccc2c(c1)OCCO2 (stereo not given)	?	-73*	16µM*	-23%	13µM*
CC(=O)Nc1nonc1-c1nnc(SCC(=O)Nc2ccccc2Cl)n1C	-17%[46.1 µM]	-2	16%	-2%[46.1 µM]	/
CCc1cccc(NC(=O)CSc2nc3ccccc3nc2N2CCCCC2)c1	?	-80*	-12%	?	/
O=C(Nc1cccc(S(=O)(=O)Nc2ccccc2Cl)c1)c1ccc(Cl)nc1	?	-86*	28µM*	?	?
O=C(c1ccc(-c2ccc([N+](=O)[O-])cc2)o1)N1CCN(S(=O)(=O)c2cccs2)CC1	-9%	-61*	?	-12%	8%
O=C(NCC1CCCO1)C(=O)N/N=C/c1cccc(Cl)c1 (stereo not given)	-2%	-23	15%	19%	3%
CCC(c1nnnn1C1CCCCC1)N(Cc1ccco1)Cc1cc2ccc(OC)cc2[nH]c1=O (stereo not given)	?	?	?	?	3.5µM*
O=C(Nc1ccccc1Cl)NC1(C(=O)NCC2CCCO2)CCCCC1 (stereo not given)	-3%[46.1 µM]	30	17%	-5%[46.1 µM]	13%
COc1ccc2c(Cl)c(-c3nnc(SCC(=O)c4ccccc4)n3C)sc2c1	?	-1	-14%	?	11µM*
Cc1ccc(S(=O)(=O)Nc2cc3c(cc2NCc2ccccc2)n(C)c(=O)n3C)c(C)c1	17%[46.1 µM]	-24	8%	-9%[46.1 µM]	/
CCOC(=O)c1ccc(N2C(=O)c3n[nH]c(-c4ccco4)c3C2c2cccc(F)c2)cc1 (stereo not given)	?	-98*	?	?	/
CC(C)c1onc(C(=O)NCc2cccs2)c1[N+](=O)[O-]	/	-68*	0%	/	12%
CCCC(C)(C)C(=O)N1CCC1(C)C(=O)Nc1ccc2c(c1)OCCO2 (stereo not given)	/	-66*	-6%	/	/
COc1ccc(NS(=O)(=O)c2ccc3c(c2)CCCN3C(C)=O)cc1	-3%[46.1 µM]	?	18%	?	22%
COc1cccc2c1[C@H](C=Cc1ccccc1)[C@@H]([C@H](O)CN=[N+]=[N-])OC2	-5%[14.2 µM]	/	/	/	/
COc1ccc(C2CC(c3ccccc3)=NN2C(=O)COC(=O)c2cccc(O)c2)cc1 (stereo not given)	?	-3	-4%	-21%[46.1 µM]	?
CCCNC(=O)N1CC(=O)N2[C@@H](CO)[C@H](c3ccc(Br)cc3)[C@@H]2C1	/	-5	/	/	/
COC(=O)c1ccc(/C=C/C(=O)OCC(=O)NCc2cccs2)cc1	?	10	46%	26%	31%
Cc1ccc(NCC(=O)Nc2ccc(F)c(Cl)c2)cc1S(=O)(=O)N1CCOCC1	/	-61*	?	/	/
COc1ccc(-n2nnnc2SCC(=O)Nc2ccccc2N2CCOCC2)cc1OC	/	-35	-20%	/	-1%
Nc1cc(Cl)c2nonc2c1[N+](=O)[O-]	?	-95*	8.9µM*	?	4.5µM*
O=[N+]([O-])c1ccc(NS(=O)(=O)N2CCOCC2)cc1	?	17	-1%	?	3%
COc1ccc(N=Nc2ccc(O)c3ncccc23)cc1	/	+	2%	/	?
Cn1c(=O)oc2cc(S(=O)(=O)NCCN3CCc4ccccc4C3)ccc21	/	0	5.6µM*	/	4%
CCC(=O)c1c[nH]c(C(=O)NCc2ccccc2OC)c1	?	56	0%	-17%[46.1 µM]	-20%
